Assay results: PubChem BioAssay (EPA / NIEHS)
Calls of active or inactive are those of the source. How the source made its calls: active means hit-call score of the fitted dose curve at least 0.9, where 1 is the maximum; inactive means score below 0.9.

read-out: Macrophage colony-stimulating factor (MCSF), CSF1 (gene 1435); assay: BSK_LPS_MCSF: BioMAP Diversity Plus: LPS Assay for Macrophage colony-stimulating factor (MCSF) Biomarker Activity (AID 2283083); conditions: primary human HUVEC with PBMC; actives raise or lower the signal
Protocol: BSK_LPS is a cell-based, multiplexed-readout assay that uses umbilical vein endothelium and peripheral blood mononuclear cells, a human vascular primary cell co-culture, with measurements taken at 24 hours after chemical dosing in a 96-well plate.BSK_LPS_MCSF is an assay component measured in the BSK_LPS assay. It measures M-CSF antibody related to regulation of gene expression using ELISA technology.Data from the assay component BSK_LPS_MCSF was analyzed into 1 assay endpoint. This assay endpoint, BSK_LPS_MCSF, was analyzed with bidirectional fitting relative to DMSO as the negative control and baseline of activity. Using a type of binding reporter, gain or loss-of-signal activity can be used to understand changes in the signaling as they relate to the gene CSF1. Furthermore, this assay endpoint can be referred to as a primary readout, because this assay has produced multiple assay endpoints where this one serves a signaling function. To generalize the intended target to other relatable targets, this assay endpoint is annotated to the cytokine intended target family, where the subfamily is colony stimulating factor.
The levels of cell surface (or secreted, indicated by the prefix "s") biomarker endpoints were measured by ELISA. Overt cytotoxicity to cells in confluent adherent cultures (all systems other than the BT system) was assessed by measuring total protein levels using sulforhodamine B (SRB) staining in parallel cultures at the time of biomarker measurements, indicated as SRB endpoints. For proliferation assays for adherent cell types, individual cell types are cultured at sub-confluence and relative cell numbers quantified by SRB staining at time points optimized for each system (48 h: 3C and CASM3C systems; 72 h: BT and HDF3CGF systems; 96 h: SAg system). SRB was performed by staining cells with 0.1% SRB after fixation with 10% TCA and reading wells at 560 nm.Viability and proliferation of PBMC (T cells) was quantified by Alamar Blue reduction for the SAg and BT systems. For PBMC viability (referred to as PBMC Cytotoxicity within the assay endpoint names), cells were plated (75,000/well in a 96-well plate) and then chemical samples added for 1 h before addition of activators, SEB and TSST-1 (20 ng/mL final concentration each). Cells were incubated for 90 h. Then, Alamar Blue (20 uL/well) (Invitrogen, Cat DAL1100) was added for 6 h, and the plates were read with a fluorescence microplate reader at 546/580 nm (excitation/emission). For PBMC proliferation, cells were plated and activated as above but incubated for only 16 h prior to addition of Alamar Blue. Plates were read after 6 h.

SMILES	outcome	AC50
CCn1nc(C)c2c1C(=O)NCC(c1ccc(O)cc1)=N2	inactive	
O=C(O)c1ccc2c(c1)nc(C(=O)NC1CCN(C3CC3)CC1)n2Cc1cc(-c2ccc(Cl)s2)on1	inactive	
COc1cc2c(c(OC)c1OC)-c1ccc(OC)c(=O)cc1[C@@H](NC(C)=O)CC2		0.493 µM (active)
FC(F)=C(F)C(F)(F)C(F)(F)C(F)(F)C(F)(F)C(F)(F)C(F)(F)F	inactive	
Cc1nc(-c2ccccn2)ncc1C(=O)Nn1cc(C)c2cc(F)ccc21	inactive	
O=C(Cl)C(F)(F)C(F)(F)C(F)(F)C(=O)Cl	inactive	
c1ccc2cc3ccccc3cc2c1	inactive	
Cn1c(=O)c2[nH]cnc2n(C)c1=O	inactive	
c1ccc(C(O[C@@H]2CCCN(CCc3ccc4c(c3)OCO4)C2)c2ccccc2)cc1		29.8 µM (active)
C=CCc1cc(S(=O)(=O)c2ccc(O)c(CC=C)c2)ccc1O		28.6 µM (active)
C[Si](C)(C)C(F)(F)C(F)(F)C(F)(F)F	inactive	
CCCc1ccccc1	inactive	
NC(=O)N(O)[C@@H]1COc2cc(OCc3ccccc3)ccc21	inactive	
O=C(O)c1cccc(C[C@@H]2COc3ccc(OCc4nc5cc(F)ccc5s4)cc3[C@@H]2O)c1	inactive	
CCCOc1ccc(S(=O)(=O)N2CCN(CC)CC2)cc1-c1nc2c(CC)n(Cc3ccccn3)nc2c(=O)[nH]1	inactive	
COCc1nnc(-c2ccc[n+]([O-])c2)n1-c1c(Cl)c(Cl)cc2[nH]c(=O)c(=O)[nH]c12	inactive	
CC(C)C(=O)Nc1ccc([N+](=O)[O-])c(C(F)(F)F)c1	inactive	
CCc1cccc(CC)c1N	inactive	
CCCCCOC(C)=O	inactive	
OC(Cn1cncn1)(Cn1cncn1)c1ccc(F)cc1F	inactive	

SMILES	outcome	AC50
CCCCOC(=O)c1ccccc1	inactive	
C[C@]12C=CC(=O)C=C1CC[C@H]1[C@@H]3C[C@@H](O)[C@](O)(C(=O)CO)[C@@]3(C)C[C@H](O)[C@@]12F	inactive	
COc1cc(C(C)C)c2c(c1)S(=O)(=O)N(COc1cc(=O)n3cccc(OCCN4CCCCC4)c3n1)C2=O		5 µM (active)
CC(C)CCCCCCOC(=O)C1CCCCC1C(=O)OCCCCCCC(C)C (stereo not given)	inactive	
O=S(=O)(O)CCC(F)(F)C(F)(F)C(F)(F)C(F)(F)C(F)(F)C(F)(F)F	inactive	
c1ccc2c(c1)-c1cccc3c1c-2cc1ccccc13	inactive	
Cc1ccc(S(=O)(=O)NC(=O)NN2CCCCCC2)cc1	inactive	
S=P(N1CC1)(N1CC1)N1CC1	inactive	
OCc1c[nH]c2ccccc12		3.97 µM (active)
O=S(=O)(O)c1ccc(N=Nc2c(O)ccc3cc(S(=O)(=O)O)ccc23)cc1	inactive	
OC[C@H]1O[C@@](CO)(O[C@H]2O[C@H](CO)[C@@H](O)[C@H](O)[C@H]2O)[C@@H](O)[C@@H]1O	inactive	
CC(=O)c1ccccc1	inactive	
CC[C@H](C)C(=O)O[C@H]1C[C@H](O)C=C2C=C[C@H](C)[C@H](CC[C@@H](O)C[C@@H](O)CC(=O)O)[C@H]21	inactive	
OCCNCCO	inactive	
C[C@@H](Oc1ccc(CNC(=O)c2cccnc2Oc2ccc3c(c2)OCO3)c(F)c1)C(=O)O	inactive	
CCCCCCCCCCCCCCO		31.5 µM (active)
FC(F)(F)COC(OCC(F)(F)F)OCC(F)(F)F	inactive	
CCCCCCCCCCCCCCCCOS(=O)(=O)O	inactive	
O=S1(=O)CCCO1	inactive	
Cn1cc[nH]c1=S	inactive	
